Results on 9 substances are retold here after the supplement of paper PMC8728848.

Assay in all cases: glycan array binding signal (z-score within array); higher = stronger binding
Assay [1] relates to Neu5Ac9Ac(a2-6)Gal(b1-4)GlcNAc. Conditions: glycan notation: IUPAC condensed, linker removed. The essentials: (§1)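 Negative Z-scores can be read as non-binding. The Z-score is calculated within each array and then averaged across arrays of one protein sequence at different concentrations or buffers and across linkers. Arrays, 3228 in all, were curated from the Consortium for Functional Glycomics database and kept only where the protein sequence was available.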

Assay [2] deals with Neu5Ac(a2-8)Neu5Ac. Conditions: glycan notation: IUPAC condensed, linker removed. The procedure, abridged: as §1
Assay [3] has as its system Neu5Ac9Ac(a2-3)Gal(b1-3)GlcNAc. Conditions: glycan notation: IUPAC condensed, linker removed. The procedure, abridged: as §1
In assay [4] the test system is Neu5Ac(b2-6)GalNAc. Conditions: glycan notation: IUPAC condensed, linker removed. The essentials:
as §1

Assay [5] relates to Neu5Ac(a2-8)Neu5Ac(a2-8)Neu5Ac(a2-8)Neu5Ac(a2-3)[GalNAc(b1-4)]Gal(b1-4)Glc. Conditions: glycan notation: IUPAC condensed, linker removed. The essentials: as §1
Assay [6] has as its system Neu5Gc(a2-3)Gal(b1-4)GlcNAc. Conditions: glycan notation: IUPAC condensed, linker removed. The essentials:
as §1

Assay [7] deals with Neu5Ac(a2-8)Neu5Ac(a2-8)Neu5Ac. Conditions: glycan notation: IUPAC condensed, linker removed; mutation: D138V, E140I. The essentials:
as §1

Assay [8] concerns Neu5Ac9Ac(a2-3)Gal(b1-4)GlcNAc. Conditions: glycan notation: IUPAC condensed, linker removed; mutation: R125K. The essentials:
as §1

The subject of assay [9] is Neu5Gc(a2-3)Gal(b1-3)[Fuc(a1-4)]GlcNAc. Conditions: glycan notation: IUPAC condensed, linker removed; mutation: R125K. The essentials:
as §1

Assay [10] deals with Neu5Gc(a2-3)Gal(b1-4)GlcNAc(b1-3)Gal(b1-4)GlcNAc(b1-2)Man(a1-3)[Neu5Gc(a2-3)Gal(b1-4)GlcNAc(b1-3)Gal(b1-4)GlcNAc(b1-2)Man(a1-6)]Man(b1-4)GlcNAc(b1-4)GlcNAc. Conditions: glycan notation: IUPAC condensed, linker removed. The essentials: as §1

This excerpt belongs to a sample that is enriched for the strongest signals.

CHI3L1 (Homo sapiens), P36222, sequence (P36222 whole entry): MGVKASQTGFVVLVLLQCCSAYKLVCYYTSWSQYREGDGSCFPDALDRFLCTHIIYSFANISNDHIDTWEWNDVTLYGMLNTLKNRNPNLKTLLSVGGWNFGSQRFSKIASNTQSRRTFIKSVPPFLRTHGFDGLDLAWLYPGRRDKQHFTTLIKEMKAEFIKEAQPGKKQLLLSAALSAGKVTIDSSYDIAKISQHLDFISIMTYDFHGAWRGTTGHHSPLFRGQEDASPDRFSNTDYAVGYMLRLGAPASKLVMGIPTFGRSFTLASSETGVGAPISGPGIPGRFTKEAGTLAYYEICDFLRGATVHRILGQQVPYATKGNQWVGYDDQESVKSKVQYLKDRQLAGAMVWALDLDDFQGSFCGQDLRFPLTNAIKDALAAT
Avaren (Actinomycete K97), sequence (chain, as listed by the source): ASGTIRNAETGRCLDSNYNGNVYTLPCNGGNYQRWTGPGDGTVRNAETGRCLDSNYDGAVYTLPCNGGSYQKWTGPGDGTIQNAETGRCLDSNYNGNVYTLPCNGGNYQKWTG
6RG (Lolium perenne), B9U140, sequence (B9U140 entry or part of it): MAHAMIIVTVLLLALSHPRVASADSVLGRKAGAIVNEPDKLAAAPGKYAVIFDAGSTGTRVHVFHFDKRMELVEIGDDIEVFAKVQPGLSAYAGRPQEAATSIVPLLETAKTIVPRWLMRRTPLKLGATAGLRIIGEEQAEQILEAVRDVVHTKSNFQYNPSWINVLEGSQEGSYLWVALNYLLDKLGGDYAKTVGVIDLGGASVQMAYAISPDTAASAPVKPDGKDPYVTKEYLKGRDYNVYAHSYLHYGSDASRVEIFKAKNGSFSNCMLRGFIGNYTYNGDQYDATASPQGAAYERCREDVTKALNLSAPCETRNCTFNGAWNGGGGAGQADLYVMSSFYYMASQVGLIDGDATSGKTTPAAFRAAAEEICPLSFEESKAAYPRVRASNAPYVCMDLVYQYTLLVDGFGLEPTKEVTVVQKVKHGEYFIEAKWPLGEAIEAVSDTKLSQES
C3b (Homo sapiens), P01024, sequence (P01024 23-667): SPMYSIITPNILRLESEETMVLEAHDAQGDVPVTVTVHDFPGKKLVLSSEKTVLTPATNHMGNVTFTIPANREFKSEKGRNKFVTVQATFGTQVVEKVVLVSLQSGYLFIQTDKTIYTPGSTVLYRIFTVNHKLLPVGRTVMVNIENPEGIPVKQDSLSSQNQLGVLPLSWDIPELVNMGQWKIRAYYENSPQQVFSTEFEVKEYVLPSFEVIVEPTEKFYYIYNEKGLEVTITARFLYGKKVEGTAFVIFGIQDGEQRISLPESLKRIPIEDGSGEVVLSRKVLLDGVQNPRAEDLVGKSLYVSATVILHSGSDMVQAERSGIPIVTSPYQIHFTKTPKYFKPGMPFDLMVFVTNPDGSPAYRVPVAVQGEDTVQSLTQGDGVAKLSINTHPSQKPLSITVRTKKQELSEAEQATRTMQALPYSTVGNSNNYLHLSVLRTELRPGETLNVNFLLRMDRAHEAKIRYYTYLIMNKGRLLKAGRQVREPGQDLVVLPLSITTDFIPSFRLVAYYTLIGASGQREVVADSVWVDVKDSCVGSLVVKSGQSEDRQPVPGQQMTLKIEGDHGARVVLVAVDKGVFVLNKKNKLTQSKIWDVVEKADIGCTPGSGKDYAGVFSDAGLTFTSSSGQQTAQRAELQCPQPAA
6RG (Lolium perenne), sequence (chain, as listed by the source): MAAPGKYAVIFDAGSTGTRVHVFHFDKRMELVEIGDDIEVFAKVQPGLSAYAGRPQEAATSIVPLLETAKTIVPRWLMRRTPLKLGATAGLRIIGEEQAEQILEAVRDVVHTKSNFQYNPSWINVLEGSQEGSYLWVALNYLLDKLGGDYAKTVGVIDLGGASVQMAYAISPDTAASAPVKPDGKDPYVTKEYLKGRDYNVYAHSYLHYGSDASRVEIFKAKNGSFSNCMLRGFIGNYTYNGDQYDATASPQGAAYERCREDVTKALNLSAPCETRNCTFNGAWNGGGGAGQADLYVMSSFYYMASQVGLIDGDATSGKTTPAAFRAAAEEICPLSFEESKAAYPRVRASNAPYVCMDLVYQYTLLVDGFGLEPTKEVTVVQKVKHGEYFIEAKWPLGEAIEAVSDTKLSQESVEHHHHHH
CHT (Homo sapiens), sequence (chain, as listed by the source): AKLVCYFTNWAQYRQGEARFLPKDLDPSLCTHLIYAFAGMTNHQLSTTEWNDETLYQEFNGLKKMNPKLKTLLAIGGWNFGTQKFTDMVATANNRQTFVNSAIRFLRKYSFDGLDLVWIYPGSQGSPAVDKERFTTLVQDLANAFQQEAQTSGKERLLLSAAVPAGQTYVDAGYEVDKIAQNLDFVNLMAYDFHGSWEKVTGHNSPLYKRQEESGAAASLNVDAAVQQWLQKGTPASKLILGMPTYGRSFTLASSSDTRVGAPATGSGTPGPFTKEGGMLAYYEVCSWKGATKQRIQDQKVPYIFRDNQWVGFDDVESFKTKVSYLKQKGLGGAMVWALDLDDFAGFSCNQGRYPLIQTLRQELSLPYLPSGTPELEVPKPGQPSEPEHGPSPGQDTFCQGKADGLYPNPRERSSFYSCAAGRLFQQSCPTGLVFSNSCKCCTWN
Neurocan (Homo sapiens), O14594, sequence (O14594 other isoform, or with tags, fused parts or gaps): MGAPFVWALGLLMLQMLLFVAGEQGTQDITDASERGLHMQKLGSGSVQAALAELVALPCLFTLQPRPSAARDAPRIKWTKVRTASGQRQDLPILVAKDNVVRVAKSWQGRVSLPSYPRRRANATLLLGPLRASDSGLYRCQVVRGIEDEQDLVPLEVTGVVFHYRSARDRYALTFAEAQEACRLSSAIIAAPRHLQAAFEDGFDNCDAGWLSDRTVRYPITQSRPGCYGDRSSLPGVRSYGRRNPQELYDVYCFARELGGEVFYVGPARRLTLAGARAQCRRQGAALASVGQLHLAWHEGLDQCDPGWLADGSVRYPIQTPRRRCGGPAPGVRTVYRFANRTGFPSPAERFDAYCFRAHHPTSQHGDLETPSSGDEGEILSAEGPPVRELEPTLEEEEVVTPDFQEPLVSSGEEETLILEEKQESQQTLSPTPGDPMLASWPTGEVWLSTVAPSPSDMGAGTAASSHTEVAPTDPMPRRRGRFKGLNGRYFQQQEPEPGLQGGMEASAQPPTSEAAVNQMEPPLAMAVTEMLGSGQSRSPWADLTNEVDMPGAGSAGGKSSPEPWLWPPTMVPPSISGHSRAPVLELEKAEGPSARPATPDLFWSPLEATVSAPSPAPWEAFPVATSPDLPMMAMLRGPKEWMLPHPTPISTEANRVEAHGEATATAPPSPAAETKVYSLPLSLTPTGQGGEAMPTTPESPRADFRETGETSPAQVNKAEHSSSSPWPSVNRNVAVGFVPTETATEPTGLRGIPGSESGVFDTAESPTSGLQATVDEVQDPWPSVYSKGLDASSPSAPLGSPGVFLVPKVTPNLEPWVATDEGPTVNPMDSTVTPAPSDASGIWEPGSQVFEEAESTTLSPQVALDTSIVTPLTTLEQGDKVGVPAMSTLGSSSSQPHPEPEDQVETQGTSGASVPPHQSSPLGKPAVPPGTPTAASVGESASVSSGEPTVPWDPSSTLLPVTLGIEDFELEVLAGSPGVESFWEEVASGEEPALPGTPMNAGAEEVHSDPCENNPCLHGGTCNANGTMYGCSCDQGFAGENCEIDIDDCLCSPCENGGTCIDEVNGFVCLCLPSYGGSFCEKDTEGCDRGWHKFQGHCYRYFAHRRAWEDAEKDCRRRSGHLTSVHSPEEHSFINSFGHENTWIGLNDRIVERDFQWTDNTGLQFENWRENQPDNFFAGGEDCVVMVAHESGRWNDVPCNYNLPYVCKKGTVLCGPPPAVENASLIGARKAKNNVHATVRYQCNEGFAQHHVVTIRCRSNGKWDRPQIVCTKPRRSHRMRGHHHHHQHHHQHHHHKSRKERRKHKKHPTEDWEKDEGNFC

On to 6RG (Lolium perenne), B9U140, for which the “glycan array binding signal (z-score)” value in assay [1] came out at 2.52. For the substance CHI3L1 (Homo sapiens), P36222, the “glycan array binding signal (z-score)” value was -0.091 in assay [2] and -0.07 in assay [3]. In the case of Avaren (Actinomycete K97), in [4], the “glycan array binding signal (z-score)” value was -0.14. Consider C3b (Homo sapiens), P01024, for which, in assay [5], the “glycan array binding signal (z-score)” value is -0.102.

Regarding Neurocan (Homo sapiens), O14594, the “glycan array binding signal (z-score)” value in [6] was -0.18. In the case of MpAFP RI GFP (Marinomonas primoryensis), the “glycan array binding signal (z-score)” value in assay [3] was 0.228; in assay [1] it was -0.772. For the substance 6RG (Lolium perenne), the “glycan array binding signal (z-score)” value in assay [2] is -0.273. CHT (Homo sapiens): the “glycan array binding signal (z-score)” value in assay [7] was -0.166. In the case of Siglec-8 (Homo sapiens), Q9NYZ4, the “glycan array binding signal (z-score)” value in [2] was 0.014; in [3] it was -0.078; in assay [8], -0.109; in assay [9], -0.465; in [10], 0.025; in [6] (mutation: R125K), -0.109.
